From PubChem BioAssay (EPA / NIEHS)
Calls of active or inactive are those of the source. Rule for the calls: active = hit-call score of the fitted dose curve at least 0.9, where 1 is the maximum; inactive = score below 0.9.

Legend:
[1] = BSK_hDFCGF_SRB: Viability Assessment in the BioMAP Diversity Plus: hDFCGF Assay (AID 2283061); settings: primary human foreskin fibroblasts;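 note: cells exposed to compound for 24 h before the read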
Method in brief: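 Human foreskin fibroblasts in 96-well plates were treated 24 h. Total protein was measured by 0.1% SRB staining after 10% TCA fixation, read at 560 nm. Data were fitted bidirectionally against DMSO.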

[2] = read-out: TIMP metallopeptidase inhibitor 1 (TIMP1), TIMP1 (gene 7076); test: BSK_hDFCGF_TIMP1: BioMAP Diversity Plus: hDFCGF Assay for TIMP metallopeptidase inhibitor 1 (TIMP1) Biomarker Activity (AID 2283062); settings: primary human foreskin fibroblasts; actives raise or lower the signal
Method in brief: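 Human foreskin fibroblast primary cultures dosed for 24 h; secreted/surface TIMP-1 quantified by ELISA. Bidirectional curve fitting against DMSO baseline; cytotoxicity tracked in parallel cultures by SRB total-protein staining.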

[3] = read-out: Monokine induced gamma interferon (MIG), CXCL9 (gene 4283); test: BSK_hDFCGF_MIG: BioMAP Diversity Plus: hDFCGF Assay for Monokine induced gamma interferon (MIG) Biomarker Activity (AID 2283063); settings: primary human foreskin fibroblasts; actives raise or lower the signal
Method in brief: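 MIG/CXCL9 measured by ELISA 24 h after dosing primary human skin fibroblasts. Activity fitted in both directions against DMSO controls. Cytotoxicity was checked in parallel cultures by SRB staining read at 560 nm.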

[4] = read-out: Matrix Metallopeptidase 1 (MMP1), MMP1 (gene 4312); test: BSK_hDFCGF_MMP1: BioMAP Diversity Plus: hDFCGF Assay for Matrix Metallopeptidase 1 (MMP1) Biomarker Activity (AID 2283064); settings: primary human foreskin fibroblasts; actives raise or lower the signal
Method in brief: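 ELISA read-out of MMP1 from human foreskin fibroblasts (primary skin cells), 24 h post-dose. Gain or loss of signal was fitted bidirectionally versus DMSO negative control; cytotoxicity was checked by SRB in parallel cultures.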

[5] = read-out: Plasminogen activator inhibitor-1 (PAI1), SERPINE1 (gene 5054); test: BSK_hDFCGF_PAI1: BioMAP Diversity Plus: hDFCGF Assay for Plasminogen activator inhibitor-1 (PAI1) Biomarker Activity (AID 2283066); settings: primary human foreskin fibroblasts; actives raise or lower the signal
Method in brief: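 PAI-1 levels in human dermal foreskin fibroblasts were quantified by ELISA 24 h after dosing, with gain or loss analysed against DMSO. Overt cytotoxicity was checked by sulforhodamine B total-protein staining in parallel cultures.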

[6] = read-out: Intercellular Adhesion Molecule 1 (ICAM1), ICAM1 (gene 3383); test: BSK_KF3CT_ICAM1: BioMAP Diversity Plus: KF3CT Assay for Intercellular Adhesion Molecule 1 (ICAM1) Biomarker Activity (AID 2283067); settings: primary human keratinocytes with fibroblasts; actives raise or lower the signal
Method in brief: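 Human keratinocyte–foreskin fibroblast co-culture was treated for 24 h. Cell-surface ICAM-1 was quantified by ELISA, fitted bidirectionally relative to DMSO. Cytotoxicity was checked in parallel cultures by SRB total-protein staining.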

[7] = read-out: Interferon-gamma inducible Protein 10 (IP10), CXCL10 (gene 3627); test: BSK_KF3CT_IP10: BioMAP Diversity Plus: KF3CT Assay for Interferon-gamma inducible Protein 10 (IP10) Biomarker Activity (AID 2283068); settings: primary human keratinocytes with fibroblasts; actives raise or lower the signal
Method in brief: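 KF3CT co-culture (keratinocytes + foreskin fibroblasts), 24 h compound, IP-10 by ELISA; bidirectional fit vs DMSO baseline.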

[8] = BSK_KF3CT_SRB: Viability Assessment in the BioMAP Diversity Plus: KF3CT Assay (AID 2283069); settings: primary human keratinocytes with fibroblasts;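 note: read 24 h after compound addition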
Method in brief: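 SRB read-out at 560 nm (0.1% stain, TCA-fixed cells) gauges overt cytotoxicity in a human skin keratinocyte–fibroblast co-culture 24 h post-dosing. Signal change was fitted bidirectionally relative to DMSO control.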

[9] = read-out: Interleukin-1 alpha (IL1a), IL1A (gene 3552); test: BSK_KF3CT_IL1a: BioMAP Diversity Plus: KF3CT Assay for Interleukin-1 alpha (IL1a) Biomarker Activity (AID 2283070); settings: primary human keratinocytes with fibroblasts; actives raise or lower the signal
Method in brief: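 Primary skin co-culture (keratinocytes, foreskin fibroblasts), 24 h exposure; ELISA for IL-1a; bidirectional curve fit vs DMSO.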

[10] = read-out: C-C motif chemokine 2 (Homo sapiens) (UniProt P13500); test: BSK_KF3CT_MCP1: BioMAP Diversity Plus: KF3CT Assay for Monocyte Chemoattractant Protein 1 (MCP1/CCL2) Biomarker Activity (AID 2283073); settings: primary human keratinocytes with fibroblasts; actives raise or lower the signal
Method in brief: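 Human keratinocyte–foreskin fibroblast co-culture; MCP-1 measured by ELISA 24 h after dosing. Bidirectional fit vs DMSO; cytotoxicity tracked by SRB total protein in parallel cultures.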

[11] = read-out: Matrix Metallopeptidase 9 (MMP9), MMP9 (gene 4318); test: BSK_KF3CT_MMP9: BioMAP Diversity Plus: KF3CT Assay for Matrix Metallopeptidase 9 (MMP9) Biomarker Activity (AID 2283074); settings: primary human keratinocytes with fibroblasts; actives raise or lower the signal
Method in brief: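 ELISA read-out of MMP-9 at 24 h post-dosing in a co-culture of human skin keratinocytes and foreskin fibroblasts. Gain or loss of signal was fitted in both directions against DMSO.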

[12] = read-out: urokinase plasminogen activator (uPA), PLAU (gene 5328); test: BSK_KF3CT_uPA: BioMAP Diversity Plus: KF3CT Assay for urokinase plasminogen activator (uPA) Biomarker Activity (AID 2283075); settings: primary human keratinocytes with fibroblasts; actives raise or lower the signal
Method in brief: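 Skin co-culture (keratinocytes + foreskin fibroblasts), human primary; 24 h post-dose; uPA by ELISA; gain/loss fit vs DMSO baseline.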

[13] = read-out: CD40, CD40 (gene 958); test: BSK_LPS_CD40: BioMAP Diversity Plus: LPS Assay for CD40 Biomarker Activity (AID 2283076); settings: primary human HUVEC with PBMC; actives raise or lower the signal
Method in brief: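 HUVEC plus PBMC co-culture stimulated with LPS; CD40 quantified by ELISA 24 h after compound dosing. Fitting was bidirectional relative to DMSO. SRB staining of parallel cultures flagged overt cytotoxicity.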

[14] = read-out: E-selectin (Homo sapiens) (UniProt P16581); test: BSK_LPS_Eselectin: BioMAP Diversity Plus: LPS Assay for Eselectin Biomarker Activity (AID 2283077); settings: primary human HUVEC with PBMC; actives raise or lower the signal
Method in brief: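 Human umbilical vein endothelial cells co-cultured with PBMC under LPS stimulation; cell-surface E-selectin measured by ELISA 24 h after dosing. Change in either direction versus DMSO, with SRB total-protein staining in parallel cultures for cytotoxicity.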

[15] = read-out: Interleukin-8 (IL8), CXCL8 (gene 3576); test: BSK_LPS_IL8: BioMAP Diversity Plus: LPS Assay for Interleukin-8 (IL8) Biomarker Activity (AID 2283078); settings: primary human HUVEC with PBMC; actives raise or lower the signal
Method in brief: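 Human umbilical vein endothelial cells co-cultured with PBMC, LPS-stimulated, exposed to compound for 24 h. IL-8 quantified by ELISA; fitted in both directions against DMSO, with SRB total-protein staining of parallel cultures for cytotoxicity.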

[16] = BSK_LPS_SRB: Viability Assessment in the BioMAP Diversity Plus: LPS Assay (AID 2283079); settings: primary human HUVEC with PBMC;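 note: total protein by sulforhodamine B absorbance as a cytotoxicity measure; measured one day after compound addition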
Method in brief: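 Co-culture of human umbilical vein endothelial cells and PBMC, read 24 h after dosing. Total protein by 0.1% SRB staining after 10% TCA fixation, absorbance at 560 nm; bidirectional fit against DMSO.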

[17] = read-out: Interleukin-1 alpha (IL1a), IL1A (gene 3552); test: BSK_LPS_IL1a: BioMAP Diversity Plus: LPS Assay for Interleukin-1 alpha (IL1a) Biomarker Activity (AID 2283080); settings: primary human HUVEC with PBMC; actives raise or lower the signal
Method in brief: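 Human umbilical vein endothelial cells co-cultured with PBMC and stimulated with LPS; IL-1a measured by ELISA 24 h after dosing. Bidirectional fitting against DMSO; cytotoxicity checked by SRB staining in parallel cultures.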

[18] = read-out: Transforming growth factor beta 1 (TGFb1), TGFB1 (gene 7040); test: BSK_KF3CT_TGFb1: BioMAP Diversity Plus: KF3CT Assay for Transforming growth factor beta 1 (TGFb1) Biomarker Activity (AID 2283072); settings: primary human keratinocytes with fibroblasts; actives raise or lower the signal
Method in brief: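 ELISA quantifies TGF-b1 at 24 h post-dose in a primary human skin co-culture of keratinocytes and fibroblasts, with gain or loss judged against DMSO. Parallel SRB total-protein staining flags overt cytotoxicity.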

[19] = read-out: TIMP metallopeptidase inhibitor 2 (TIMP2), TIMP2 (gene 7077); test: BSK_KF3CT_TIMP2: BioMAP Diversity Plus: KF3CT Assay for TIMP metallopeptidase inhibitor 2 (TIMP2) Biomarker Activity (AID 2283071); settings: primary human keratinocytes with fibroblasts; actives raise or lower the signal
Method in brief: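 TIMP-2 measured by ELISA at 24 h in human keratinocyte/fibroblast primary co-cultures exposed to chemicals. Both increases and decreases were fitted against DMSO. Parallel cultures were stained with SRB for total protein as an overt-cytotoxicity check.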

Measured: outcome

E-selectin (Homo sapiens), sequence (P16581 whole entry, looked up): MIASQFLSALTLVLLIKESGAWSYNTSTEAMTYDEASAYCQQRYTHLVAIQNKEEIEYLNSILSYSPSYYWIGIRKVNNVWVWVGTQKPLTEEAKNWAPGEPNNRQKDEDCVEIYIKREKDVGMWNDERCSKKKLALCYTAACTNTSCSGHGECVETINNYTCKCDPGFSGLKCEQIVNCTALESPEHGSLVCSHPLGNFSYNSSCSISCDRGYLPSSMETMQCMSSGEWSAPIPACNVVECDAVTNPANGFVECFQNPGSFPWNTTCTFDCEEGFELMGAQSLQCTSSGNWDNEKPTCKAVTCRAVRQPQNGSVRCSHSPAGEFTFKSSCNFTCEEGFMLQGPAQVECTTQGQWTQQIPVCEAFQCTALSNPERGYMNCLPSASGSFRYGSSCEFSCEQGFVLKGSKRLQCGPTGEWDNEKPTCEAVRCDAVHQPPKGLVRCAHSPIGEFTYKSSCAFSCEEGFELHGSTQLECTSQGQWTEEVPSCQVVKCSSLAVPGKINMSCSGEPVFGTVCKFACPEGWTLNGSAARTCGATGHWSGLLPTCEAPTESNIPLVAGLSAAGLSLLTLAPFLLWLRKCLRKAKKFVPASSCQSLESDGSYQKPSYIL

CC(C)c1ccc(C(=O)N=C(N)N)cc1S(C)(=O)=O
not listed: [18] | [19]
inactive: all other assays above

COc1cc(C=O)ccc1O
not listed: [5] | [18] | [19]
inactive: all other assays above

Nc1nc(N)c2nc(CNc3ccc(C(=O)N[C@@H](CCC(=O)O)C(=O)O)cc3)cnc2n1
not listed: [5] | [8] | [13] | [18] | [19]
inactive: all other assays above

CN1CCCC1=O
not listed: [5] | [8] | [19]
inactive: all other assays above

Cc1ccc(C)c(O)c1C
not listed: [8]
inactive: all other assays above

Clc1cc(Cl)c(Cl)cc1Cl
not listed: [5] | [13] | [19]
inactive: all other assays above

c1cc(-c2ccncc2)ccn1
not listed: [5] | [8] | [18] | [19]
inactive: all other assays above

COC(=O)c1ccc(O)cc1
not listed: [5] | [13] | [18] | [19]
inactive: all other assays above
